Assay outcomes deposited in PubChem BioAssay by National Center for Advancing Translational Sciences (NCATS).
Most compounds without a hit are left out; they make up all but 19% or so of the library.
DT40 TDP1 no CPT: qHTS for Inhibitors of human tyrosyl-DNA phosphodiesterase 1 (TDP1): qHTS in cells in absence of CPT; actives 15% (n = 420,000); AID 686978, 2013; DT40 Tdp1-/- hTDP1 cells, no CPT, ATP luminescence, 48 h; Potency, µM (titrated, usually from 46.2 µM), for inactives: at the highest dose activity change, negative = growth inhibition, most hits filed as inhibitors; further: potency means the concentration at half of the fitted maximal effect; on the % scale 0 is the no-effect control and ±100 the full control effect; nearly all actives have a fitted effect of over 55% in size
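No-CPT arm: Tdp1-/-;hTDP1 DT40 cells (400/well) plus compounds, incubated ≥48 hr at 37 °C. Readout CellTiter-Glo luminescence.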
DT40 TDP1 CPT: growth inhibition of DT40 Tdp1-/-;hTDP1 cells with camptothecin (screen for TDP1 inhibitors). chicken DT40 Tdp1-/-;hTDP1 cells + 20 nM CPT, ATP luminescence, 48 h. Potency, µM (highest dose often 46.2 µM), without a hit: top-dose activity change, negative = growth inhibition, usual class: inhibitors. actives 12% (n = 420,000). AID 686979; further: potency means the concentration at half of the fitted maximal effect; on the % scale 0 is the no-effect control and ±100 the full control effect; nearly all actives have a fitted effect of over 55% in size
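Chicken DT40 Tdp1-/- cells stably complemented with human TDP1 were seeded at 400 cells/well in medium containing 20 nM camptothecin, exposed to pin-transferred compounds, and grown at 37 °C for at least 48 hr. Viability was read as ATP luminescence.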
SW480 rerep: inducers of DNA re-replication in SW480 colon cancer cells; SW480 DNA re-replication, Hoechst DNA content imaging, 48 h; Potency, µM (series often up to 46.1 µM), for inactives: top-dose re-replication activation, actives largely listed as activators; actives 1.8% (n = 340,000); further: potency means the concentration at half of the fitted maximal effect; % of control where 0% means no effect; nearly all actives have a fitted effect of over 55% in size
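Compounds, transferred as 23 nL by pin tool, were incubated with cells for 48 hr; DNA content per nucleus was then quantified by Hoechst staining and fluorescence plate imaging.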
MCF10A rereplic: inducers of DNA re-replication in MCF 10A breast cells | Potency, µM (series often up to 46.1 µM), for inactives: at the top dose activity, positive = re-replication, hits mostly activators | actives 2.9% (n = 350,000) | MCF 10A DNA re-replication, Hoechst nuclear intensity, 48 h | AID 624296; further: potency means the concentration at half of the fitted maximal effect; % of control where 0% means no effect; nearly all actives have a fitted effect of over 50% in size
IL1B secr inh: inflammasome signaling inhibition, IL-1 beta readout. THP-1 LPS/ATP IL-1B secretion, AlphaLISA, 16 h; stronger effect = lower value. activity change, % at 57.5 µM. actives 4.7% (n = 360,000); in the data active means activity change below about -50%; inconclusive means mostly about -30% to -49%; further: on the % scale 0 is the no-effect control and ±100 the full control effect
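THP-1 cells pretreated 1 hr with compounds (up to 57.5 uM final), then stimulated with LPS (250 ng/mL final) plus ATP (1.25 mM final); secreted IL-1B measured by AlphaLISA after 16 hr, decreased signal indicating inhibition.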
Chronic BCR inh: inhibitors of chronic active B-cell receptor signaling; ABC-DLBCL IkBa-CBG/CBR reporter, luminescence ratio, 4 h; Potency, µM (top dose mostly 46.1 µM), inactives show top-dose activity change, negative = inhibition, most hits filed as inhibitors; actives 0.05% (n = 340,000); active means well fitted inhibition curve with a large enough effect in the signal ratio, with a control signal flat, not every such curve was filed as active; inconclusive means small, poorly fitted or top-dose-only effect, or effect the other way, or a change in a side signal; the % refers to the signal ratio;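 further: potency means the concentration at half of the fitted maximal effect; plate controls were basal doxycycline-induced cells for no effect and cells given 10 µM MG132 for full effect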
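Cell line TMD8 (human ABC DLBCL), stably expressing tet-inducible CBG68-IkBa fusion and CBR; IMDM/0.5% FBS; cpd up to 46 uM; dox induction, 4 h, 37C/5% CO2; dual luminescence; green/red ratio; MG132 control.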
Active calls of the source: *; ? = inconclusive; / = no result shown; [ ] = dose if it differs, or a comment. Unless noted, the call rests on the fitted dose curve; in most records, active means well fitted curve in the direction sought with a large enough effect; inconclusive means small, poorly fitted or top-dose-only effect, or another doubt; inactive means no such curve, though single readings can be large; an effect the other way counts as inactive or inconclusive.

SMILES	DT40 TDP1 no CPT	DT40 TDP1 CPT	SW480 rerep	MCF10A rereplic	IL1B secr inh	Chronic BCR inh
NC(Cc1ccc(F)cc1)c1csc(Nc2ncccn2)n1 (configuration not stated)	5.8µM*	7.3µM*	/	/	-25	/
CN(Cc1ccccc1)C(=O)c1ccc(NC(=O)C2CCN(C(=O)OC(C)(C)C)CC2)cc1	15µM*	23µM*	6%	-5%	46	4%
C=CC[N+]1(C)CCC23c4c5ccc(O)c4O[C@H]2C(=O)CC[C@@]3(O)C1C5 (some centres not stated)	/	/	10%	0%	/	/
Cc1ccc(CNCCc2ccccc2F)cc1	-21%	-13%	-1%	?	-72*	1%
COc1cc(OC)c2c(c1)O[C@@H](c1ccc(OC)c(OC)c1)[C@H](O)C2	-10%	-13%	-13%	2%	-7	?
ClCCN(CCCl)c1ccc(C=Nc2ccc(/C=C/c3ccncc3)cc2)cc1	13µM*	13µM*	/	/	/	/
Cc1ccc(NC(=O)N2CC2)cc1NC(=O)N1CC1	?	?	14%	3%	30	/
CN1CCN(C(=O)COc2ccc(S(=O)(=O)Nc3ccc(F)cc3)cc2)CC1	17%	-10%	?	?	23	6%
CC(=O)CC1CCCCN1 (configuration not stated)	1%	-2%	/	/	/	/
O=c1[nH]c2ccccc2n1C1CCN(C(c2nnnn2C2CCCC2)C2CC2)CC1 (configuration not stated)	?	?	/	/	-3	/
CN1CCCC2c3ccccc3CCC21 (configuration not stated)	?	-9%	/	/	20	/
ClCCN(CCCl)c1ccc(C=Nc2ccncc2)cc1	11µM*	?	/	/	/	/
C[C@H](N)CN1CCc2ccc(Br)cc21	?	?	2%	5%	-14	/
COC(=O)C1=C(c2ccc(OC(F)(F)F)cc2)C[C@@H]2CC[C@H]1N2C(=O)N1CCCCC1	2.1µM*	2.6µM*	-6%	12%	-4	-1%
C[C@]12CC[C@H]3[C@@H](CC[C@@]45O[C@@H]4C(O)=C(C#N)C[C@]35C)[C@@H]1CC[C@@H]2O	?	-24%	/	/	/	/
COc1cc(Cl)c(C)cc1NC(=O)CCCn1c(=O)oc2ccccc21	?	-23%	2%	9%	0	?
CCOC(=O)[C@]12Cc3cc4c(cc3[C@H]1N(Cc1ccccc1)C(=O)c1ccccc12)OCO4	15µM*	?	-5%[9.22 µM]	-36%	-22	/
Oc1cccc2cccnc12	2.6µM*	3.3µM*	14%	?	/	?
CCn1c(O)c(C=NCc2cccs2)c(=O)[nH]c1=O	29µM*	?	3%	2%	16	4%
CC(C)(C)OC(=O)N(CCc1ccccc1)Cc1ccc(OCc2cccc(NC(=O)c3ccccc3)c2)cc1	21µM*	?	?	-5%	-3	/
CCN1C[C@]2(COC)CC[C@H](OC)[C@@]34C5C[C@H]6C(=O)C5[C@](O)(C[C@H]6OC)[C@@](O)(C(OC)C23)[C@@H]14 (some centres not stated)	-4%	6%	3%	-22%	6	/
COc1ccc(CCNCc2ccncc2)cc1	-2%	2%	-1%	?	4	-2%
COc1ccc(-c2nn(CCC#N)cc2C(=O)Nc2ccccc2)cc1OC	-7%	23%	-6%	-2%	-5	-12%
Cc1ccccc1OP(=O)(Oc1ccccc1C)N1CCOCC1	?	?	/	/	22	/
Cc1cccc(C)c1-n1nnnc1C(c1cccc2ccccc12)N1CCC(n2c(=O)[nH]c3ccccc32)CC1 (configuration not stated)	16µM*	15µM*	/	/	-18	/
SMILES	DT40 TDP1 no CPT	DT40 TDP1 CPT	SW480 rerep	MCF10A rereplic	IL1B secr inh	Chronic BCR inh
O=C1C=CC2C3C(=O)N(c4ccccc4)C(=O)C3C1N2Cc1ccccc1 (configuration not stated)	2.3µM*	2.1µM*	3.7µM*	?	-97*	/
CC(C)(O)/C=C/C(=O)C(C)(O)C1C(O)CC2(C)C3CC=C4C(C=C(O)C(=O)C4(C)C)C3(C)C(=O)CC12C (configuration not stated)	0.016µM*	0.037µM*	?	2.9µM*	-103*	/
CC(C)CCOP(=O)(c1ccc(N(C)C)cc1)C(O)c1ccc(C(C)C)cc1 (configuration not stated)	21µM*	?	?	-13%	-58*	?
O=C1CC2OCC=C3CN4CC[C@]56c7ccccc7N1[C@H]5[C@H]2C3C[C@H]46 (some centres not stated)	-8%	/	/	/	/	/
COc1cc([N+](=O)[O-])c2ncccc2c1[N+](=O)[O-]	4.6µM*	2.6µM*	/	/	-117*	/
CCc1nc(SC)ncc1C(=O)Nc1ccc(Cl)cc1C(=O)c1ccccc1	?	-1%	/	/	/	/
COc1ccc(OC)c(-n2c(O)c(C=Nc3c(C)n(C)n(-c4ccccc4)c3=O)c(=O)[nH]c2=S)c1	-14%	7%	-28%	4%	/	5%
O=c1[nH]c(O)c(N=Nc2ccc(SC(F)F)cc2)c(=O)[nH]1	21%	-7%	1%	-4%	-27	10%
COC(=O)C1=C(c2ccc(C(C)=O)cc2)C[C@@H]2CC[C@H]1N2C(=O)N1CCCCC1	16µM*	21µM*	2%	-11%	-1	2%
COc1ccc(CCNc2oc(-c3ccc(OC)c(OC)c3)nc2P(=O)(OC)OC)cc1OC	?	-30%	1%	4%	-1	?
CN1C(=O)NC(=O)/C(=C\C=C\c2ccccc2[N+](=O)[O-])C1=O	5.8µM*	?	15µM*	?	-98*	?
CC12CC[C@H]3[C@@H](CCC4(O)C[C@H](O)CCC34/C=N/NC(=O)Cc3ccccc3)C1(O)CCC2C1=CC(=O)OC1 (some centres not stated)	8%	14%	-7%	16%	-4	6%
CCN1CCN(C(=O)COc2ccc3c(c2)C(=O)CC2(CCN(C(C)=O)CC2)O3)CC1	?	-10%	-6%	-10%	19	?
CN(C)C1C(=O)C(C(N)=O)=C(O)[C@@]2(O)C(=O)C3=C(O)c4c(O)ccc(Cl)c4[C@](C)(O)C3CC12 (some centres not stated)	18µM*	16µM*	/	/	/	/
C=CCn1c(O)c(C(C)=NC(C)c2ccccc2)c(=O)[nH]c1=O (configuration not stated)	16µM*	?	-4%	1%	12	2%
